Source: PubChem BioAssay AID1159580 (chemical genetic matrix, 2015)
Where “and” joins values, the source holds several entries; their conditions need not be identical. Equal entries are not always repeated. About 2,000 (36%) of roughly 5,500 compounds were called active. Not shown: some 18% with an inconclusive outcome. Cut-off read from the data, not from the text of the source: active = normalized growth mostly below about 0.91 (no sharp cut-off); inconclusive = no clear call, values can overlap the other calls; inactive = mostly above about 0.92. The list shows a part of the results.

Experiment: chemical genetic growth profiling, strain panel (AID 1159580);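 note: tested at 20 µM; growth read once vehicle control cultures reached saturation at 30 °C; 1 = growth at the plate median or of vehicle wells; lower values mean less growth of the strain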
Conditions: S. cerevisiae deletion strains, growth OD
[1] = locus YAL013W, strain DEP1, hits give low values
[2] = locus YBR229C, strain ROT2, hits give low values
[3] = locus YDL101C, strain DUN1, hits give low values
[4] = locus YDR150W, strain NUM1, hits give low values
[5] = locus YEL061C, strain CIN8, hits give low values
[6] = locus YHR030C, strain SLT2, hits give low values
[7] = locus YJL187C, strain SWE1, hits give low values
[8] = locus YJR043C, strain POL32, hits give low values
[9] = locus YJR075W, strain HOC1, hits give low values
[10] = locus YLR039C, strain RIC1, hits give low values
[11] = locus YLR262C, strain YPT6, hits give low values
[12] = locus YMR307W, strain GAS1, hits give low values
[13] = locus YNL153C, strain GIM3, hits give low values
[14] = locus YOL006C, strain TOP1, hits give low values
[15] = locus YPL055C, strain LGE1, hits give low values
[16] = locus YPL241C, strain CIN2, hits give low values

Measured: normalized growth

CC(=O)OCC(=O)[C@@]12OC(C)(C)O[C@@H]1CC1C3C[C@H](F)C4=CC(=O)C=C[C@]4(C)[C@@]3(F)[C@@H](O)C[C@@]12C (some centres not stated)
inactive: [1] 1 | locus YAL021C, strain ccr4, hits give low values 1.01 | locus YAL026C, strain drs2, hits give low values 1.02 | locus YAL030W, strain snc1, hits give low values 1.02 | locus YBL061C, strain skt5, hits give low values 1.03 | locus YBR009C, strain hhf1, hits give low values 1.01 | locus YBR021W, strain FUR4, hits give low values 0.996 | locus YBR023C, strain chs3, hits give low values 1.03 | locus YBR171W, strain sec66, hits give low values 1.03 | [2] 1.01 | locus YBR231C, strain swc5, hits give low values 0.989 | locus YBR279W, strain paf1, hits give low values 1.03 | locus YCL011C, strain gbp2, hits give low values 1.04 | locus YCL016C, strain dcc1, hits give low values 1.03 | locus YCL029C, strain bik1, hits give low values 1.01 | locus YCL061C, strain MRC1, hits give low values 1.01 | locus YCL069W, strain vba3, hits give low values 1.02 | locus YCR088W, strain abp1, hits give low values 1.02 | locus YDL005C, strain med2, hits give low values 1.03 | locus YDL035C, strain GPR1, hits give low values 0.99 | locus YDL040C, strain nat1, hits give low values 1.02 | locus YDL074C, strain BRE1, hits give low values 1.01 | [3] 1.01 | locus YDL134C, strain PPH21, hits give low values 0.99 | locus YDL185W, strain tfp1, hits give low values 1.02 | locus YDL192W, strain arf1, hits give low values 1.02 | locus YDR001C, strain nth1, hits give low values 1.02 | locus YDR069C, strain doa4, hits give low values 0.998 | locus YDR101C, strain arx1, hits give low values 0.965 | locus YDR137W, strain rgp1, hits give low values 1.03 | [4] 1.01 | locus YDR159W, strain sac3, hits give low values 0.989 | locus YDR162C, strain NBP2, hits give low values 0.989 | locus YDR195W, strain ref2 0.999 | locus YDR297W, strain sur2, hits give low values 1.02 | locus YDR318W, strain mcm21, hits give low values 1.02 | locus YDR334W, strain swr1, hits give low values 1.02 | locus YDR335W, strain msn5, hits give low values 1.03 | locus YDR388W, hits give low values 1.01 | locus YDR392W, strain spt3, hits give low values 0.981 | locus YDR502C, strain sam2, hits give low values 1 | locus YEL003W, strain gim4, hits give low values 1.02 | locus YEL037C, strain rad23, hits give low values 1.02 | locus YEL061C, strain CIN8 (second series), hits give low values 1.02 | [5] 1.01 | locus YER015W, strain faa2, hits give low values 1.02 | locus YER016W, strain bim1, hits give low values 1.01 | locus YER110C, hits give low values 1.02 | locus YER111C, strain swi4, hits give low values 1.04 | locus YER155C, strain BEM2 (second series), hits give low values 0.995 | locus YER155C, strain BEM2, hits give low values 1.01 | locus YER167W, strain BCK2, hits give low values 0.996 | locus YFR010W, strain ubp6, hits give low values 1.01 | locus YGL078C, strain dbp3, hits give low values 1.02 | locus YGL086W, strain mad1, hits give low values 0.992 | locus YGL167C, strain pmr1, hits give low values 1.02 | locus YGL173C, strain kem1, hits give low values 1.02 | locus YGL227W, strain vid30, hits give low values 1.03 | locus YGL240W, strain doc1, hits give low values 1.01 | locus YGL248W, strain PDE1, hits give low values 1.01 | locus YGL253W, strain hxk2, hits give low values 1.01 | locus YGR135W, strain pre9, hits give low values 1.07 | locus YGR252W, strain gcn5, hits give low values 1.1 | locus YHR013C, strain ard1, hits give low values 1.04 | locus YHR027C, strain rpn1, hits give low values 1.02 | [6] 0.995 and 0.988 | locus YHR079C, strain IRE1 (second series), hits give low values 1.01 | locus YHR079C, strain IRE1, hits give low values 1 | locus YHR094C, strain hxt1, hits give low values 1.02 | locus YHR129C, strain ARP1, hits give low values 1.01 | locus YHR142W, strain chs7, hits give low values 1.04 | locus YHR200W, strain rpn10, hits give low values 1.01 | locus YIL066C, strain RNR3, hits give low values 1 | locus YIL073C, strain SPO22, hits give low values 1.02 | locus YIL125W, strain kgd1, hits give low values 1 | locus YIR030C, strain dcg1, hits give low values 1.03 | locus YJL092W, strain hpr5, hits give low values 1.03 | locus YJL095W, strain BCK1 (second series), hits give low values 1.02 | locus YJL095W, strain BCK1, hits give low values 1.03 and 0.999 | locus YJL115W, strain asf1, hits give low values 1.01 | locus YJL129C, strain trk1, hits give low values 1.03 | locus YJL134W, strain LCB3, hits give low values 1.01 | locus YJL154C, strain vps35, hits give low values 1.02 | locus YJL164C, strain tpk1, hits give low values 1.02 | locus YJL166W, strain qcr8, hits give low values 1.04 | locus YJL168C, strain set2, hits give low values 1.02 | locus YJL187C, strain SWE1 (second series), hits give low values 1.01 | [7] 1.02 | [8] 0.999 | locus YJR066W, strain TOR1, hits give low values 0.937 | [9] 1 | locus YKL009W, strain mrt4, hits give low values 1.01 | locus YKL068W, hits give low values 1.01 | locus YKL085W, strain MDH1 (second series), hits give low values 1.01 | locus YKL085W, strain MDH1, hits give low values 1.01 | locus YKL160W, strain elf1, hits give low values 1.05 | locus YKR001C, strain vps1, hits give low values 1 | locus YKR026C, strain gcn3, hits give low values 1.02 | locus YKR091W, strain srl3, hits give low values 1.02 | locus YLL001W, strain dnm1, hits give low values 1.03 | locus YLL026W, hits give low values 1.02 | locus YLL041C, strain sdh2, hits give low values 1.01 | locus YLR027C, strain aat2, hits give low values 1.01 | [10] 1.06 | locus YLR058C, strain SHM2, hits give low values 1.01 | locus YLR102C, strain apc9, hits give low values 1.01 | locus YLR113W, strain HOG1, hits give low values 1.02 | locus YLR221C, strain rsa3, hits give low values 1.03 | locus YLR258W, strain gsy2, hits give low values 1.04 | locus YLR262C, strain YPT6 (second series), hits give low values 1.04 | [11] 0.987 | locus YLR268W, strain sec22, hits give low values 1.01 | locus YLR320W, strain mms22, hits give low values 1.06 | locus YLR330W, strain CHS5, hits give low values 1.01 | locus YLR342W, strain FKS1 (second series), hits give low values 1.03 | locus YLR342W, strain FKS1, hits give low values 1.03 | locus YLR357W, strain rsc2, hits give low values 1.01 | locus YLR370C, strain arc18, hits give low values 1.03 | locus YLR371W, strain rom2, hits give low values 1.01 | locus YLR384C, strain iki3, hits give low values 1.03 | locus YLR418C, strain cdc73, hits give low values 1.03 | locus YML016C, strain PPZ1, hits give low values 1 | locus YML032C, strain rad52, hits give low values 0.996 | locus YML120C, strain ndi1, hits give low values 1.04 | locus YML124C, strain tub3, hits give low values 1.03 | locus YMR058W, strain fet3, hits give low values 1.01 | locus YMR078C, strain ctf18, hits give low values 1.01 | locus YMR125W, strain sto1, hits give low values 1.03 | locus YMR129W, hits give low values 1.02 | locus YMR205C, strain PFK2, hits give low values 1.05 | locus YMR223W, strain ubp8, hits give low values 1.05 | locus YMR231W, strain pep5, hits give low values 1.02 | [12] 1.04 | locus YNL067W, strain RPL9B, hits give low values 0.995 | locus YNL071W, strain lat1, hits give low values 1.03 | [13] 1.01 | locus YNL183C, strain NPR1, hits give low values 0.945 | locus YNL209W, strain ssb2, hits give low values 1.03 | locus YNL233W, strain BNI4, hits give low values 1.01 | locus YNL248C, strain rpa49, hits give low values 1.02 | locus YNL250W, strain rad50, hits give low values 1.03 | locus YNL271C, strain bni1, hits give low values 1.04 | locus YNL298W, strain CLA4, hits give low values 1.04 | locus YNL307C, strain MCK1, hits give low values 1.02 | locus YNL322C, strain KRE1 (second series), hits give low values 1.04 | locus YNR049C, strain mso1, hits give low values 1.02 | locus YNR052C, strain pop2, hits give low values 1.01 | [14] 1.03 | locus YOL012C, strain htz1 2.14 | locus YOL147C, strain pex11, hits give low values 1.02 | locus YOR001W, strain rrp6, hits give low values 1 | locus YOR061W, strain CKA2, hits give low values 1.01 | locus YOR069W, strain VPS5, hits give low values 1.01 | locus YOR070C, strain gyp1, hits give low values 1.03 | locus YOR080W, strain dia2, hits give low values 1.02 | locus YOR083W, strain WHI5, hits give low values 1.04 | locus YOR106W, strain vam3, hits give low values 1.05 | locus YOR136W, strain idh2, hits give low values 1.01 | locus YOR144C, strain elg1, hits give low values 1 | locus YOR184W, strain ser1, hits give low values 1.01 | locus YOR231W, strain MKK1, hits give low values 0.999 | locus YOR265W, strain rbl2, hits give low values 1.02 | locus YOR270C, strain vph1, hits give low values 1.03 | locus YOR290C, strain snf2, hits give low values 0.982 | locus YOR316C, strain cot1, hits give low values 1.01 | locus YPL051W, strain arl3, hits give low values 1.02 | [15] 1.01 | locus YPL078C, strain atp4, hits give low values 1.04 | locus YPL106C, strain sse1, hits give low values 1 | locus YPL240C, strain hsp82, hits give low values 1.01 | [16] 0.999 | locus YPL256C, strain CLN2, hits give low values 0.974 | locus YPR119W, strain clb2, hits give low values 1.01 | locus YPR141C, strain kar3, hits give low values 1.02 | locus YPR163C, strain tif3, hits give low values 1.02 | locus YPR167C, strain met16, hits give low values 1.02 | strain wtn01, hits give low values 1.02

Cc1cccc2nc(-c3ccccc3)oc(=O)c12
active: locus YLR085C, strain ARP6, hits give low values 0.744 | [15] 0.781
inactive: [1] 0.966 | [2] 0.975 | [3] 0.968 | [4] 0.934 | [5] 0.936 | locus YGR078C, strain PAC10, hits give low values 0.959 | locus YGR229C, strain SMI1, hits give low values 0.984 | [6] 0.708 | locus YHR087W, strain rtc3, hits give low values 0.953 | [7] 0.946 | [8] 0.971 | [9] 0.942 | locus YKL190W, strain CNB1, hits give low values 0.987 | [10] 0.826 | locus YLR058C, strain SHM2 (second series), hits give low values 0.968 | [11] 0.942 | locus YML094W, strain GIM5, hits give low values 0.88 | locus YMR219W, strain ESC1, hits give low values 0.976 | locus YMR263W, strain SAP30, hits give low values 0.958 | [12] 0.735 | locus YNL128W, strain TEP1, hits give low values 0.974 | [13] 0.975 | locus YNL298W, strain CLA4 (second series), hits give low values 0.95 | locus YNL322C, strain KRE1, hits give low values 0.983 | locus YNR030W, strain Alg12, hits give low values 0.929 | [14] 0.801 | [16] 0.915 | locus YPR135W, strain CTF4, hits give low values 0.812
